JMJD2A Tudor inh: JMJD2A Tudor domain (human) inhibition; 390,000 compounds, 4.4% hits; Potency, µM (top dose mostly 114 µM), usual class: inhibitors; AID 504339; AlphaScreen JMJD2A-Tudor / H3K4me3 peptide binding; note: nearly all actives have a fitted effect of over 50% in size
HP1b binding inh: blocks HP1-beta chromodomain binding to methylated histone tails | P83916 | AlphaScreen HP1-beta / biotin-H3K9me3 peptide binding | Potency, µM (series often up to 114 µM), usual class: inhibitors | 390,000 compounds, 0.56% hits | AID 540317; note: nearly all actives have a fitted effect of over 70% in size
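Compound inhibition of the preformed complex between 50 nM HP1-beta and 50 nM biotinylated H3K9me3 peptide was read by AlphaScreen. Buffer was PBS pH 7.4 with 0.01% Tween-20. Incubations ran 30 min at room temperature, with 10 ug/mL donor/acceptor beads.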
BAZ2B inh: BAZ2B (human) inhibition; Potency, µM (titrated, usually from 114 µM), hits mostly inhibitors; AlphaScreen BAZ2B-H3K14Ac peptide displacement; Q9UIF8; 360,000 compounds, 4.4% hits; note: nearly all actives have a fitted effect of over 60% in size
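AlphaScreen displacement: compounds (up to 110uM) incubated 30 min at room temperature with a preformed 50 nM BAZ2B/50 nM biotinylated H3K14Ac peptide complex in PBS pH 7.4 with Tween-20. Donor and acceptor beads at 10 ug/mL final added, 20 min light-protected before reading.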
PI5P4Ka inh: blocks human PI5P4K alpha kinase activity. P48426. PI5P4Kalpha enzyme, ADP-Glo luminescence, 60 min; hits give low values. max response, %. 330,000 compounds, 1.2% hits. AID 652105; active = max response of -50% or lower; inconclusive = between -30% and -50%; inactive = -30% or higher; note: value at the top dose of about 77 µM
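Controls without substrate or without enzyme flank wells where PI5P4Kalpha converts substrate using 5 microM ATP (final). Incubation lasts 60 minutes at room temperature; ADP formed is read by ADP-Glo luminescence.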
G9a block: blocks human histone lysine methyltransferase G9a | Q96KQ7 | G9a H3K9 monomethylation, AlphaScreen, 2 h | 350,000 compounds, 8.8% hits | Potency, µM (titrated, usually from 102 µM), hits mostly inhibitors; note: nearly all actives have a fitted effect of over 75% in size
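Methyltransferase reactions run at room temperature for 2 h (20 nM enzyme, 500 nM biotin-H3K9 peptide, 20 uM SAM) after a 15 min compound preincubation; product detected by AlphaScreen beads and anti-H3K9me1 antibody.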
PLK1 PBD inh: blocks phosphopeptide binding to human PLK1 polo-box domain; Plk1 PBD binding of FITC phosphopeptide, fluorescence polarization; Potency, µM, actives largely listed as inhibitors; 360,000 compounds, 2.8% hits; AID 720504; note: series mostly up to about 57 µM; nearly all actives have a fitted effect of over 65% in size
Target sequence (P53350 whole entry, looked up, the tested form may be a part): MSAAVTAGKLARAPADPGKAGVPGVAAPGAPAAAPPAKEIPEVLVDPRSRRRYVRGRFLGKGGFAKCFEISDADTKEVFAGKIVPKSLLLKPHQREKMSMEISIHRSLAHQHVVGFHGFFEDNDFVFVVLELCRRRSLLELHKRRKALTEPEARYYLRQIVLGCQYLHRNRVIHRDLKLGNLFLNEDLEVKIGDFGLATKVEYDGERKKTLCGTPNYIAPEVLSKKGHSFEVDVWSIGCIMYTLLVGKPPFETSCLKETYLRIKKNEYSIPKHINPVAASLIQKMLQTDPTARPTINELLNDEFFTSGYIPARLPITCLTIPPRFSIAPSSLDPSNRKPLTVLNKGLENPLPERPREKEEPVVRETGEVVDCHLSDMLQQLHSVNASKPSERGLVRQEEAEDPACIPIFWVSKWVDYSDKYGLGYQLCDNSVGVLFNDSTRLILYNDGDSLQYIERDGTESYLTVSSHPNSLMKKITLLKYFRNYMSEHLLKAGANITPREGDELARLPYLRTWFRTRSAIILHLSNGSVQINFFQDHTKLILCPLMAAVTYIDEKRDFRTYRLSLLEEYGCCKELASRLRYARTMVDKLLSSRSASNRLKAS
Numbers stand for hits; - = inactive; ? = inconclusive; . = not tested or not shown; ! = not confirmed by another sample; [ ] = another dose, or the depositor's remark. A selection: hits, their analogues and other compounds. The true share with any hit is near 12%. Unless noted, calls come from the whole dose curve; as a rule, active = well fitted curve in the direction sought with a large enough effect; inconclusive = small, poorly fitted or top-dose-only effect, or another doubt; inactive = no such curve, though single readings can be large; an effect the other way counts as inactive or inconclusive.

SMILES	JMJD2A Tudor inh	HP1b binding inh	BAZ2B inh	PI5P4Ka inh	G9a block	PLK1 PBD inh
CCCSc1nnc(Cc2cc(=O)[nH]c(=O)[nH]2)n1-c1cc(C)ccc1C	14µM	-	-	-	?	-
CCCNC(=O)c1cnc2c(-c3ccc(OCC)c(OCC)c3)c(C)nn2c1-c1ccccc1	-	-	-	.	-	.
CCOC(=O)c1ccc(NC(=O)CC2OCCN(CC)C2=O)cc1 (centres undefined)	-	-	-	-	?	-
CC(=O)Oc1c(Sc2ccccc2[N+](=O)[O-])c(C)nn1C(C)(C)C	?	-	?	-	44.7µM	-
CCN1/C(=C2/SC(=S)N(C)C2=O)C=Cc2cc(C)ccc21	-	-	.	-	.	-
Cc1ccc(N2C(=O)CC(Sc3ccccc3C(=O)O)C2=O)cc1 (centres undefined)	?	-	-	-	?	-
COc1cc(CN2CCNC(=O)C2CC(=O)N(C)Cc2cccnc2)cc(OC)c1 (centres undefined)	?	-	-	-	-[12.7 µM]	15µM
CCOC(=O)c1c(NC(=S)Nc2ccccc2)sc2c1CC(C)(C)SC2	-	-	?	-	40µM	?
COc1cc(/C=C(\C#N)C(=O)Nc2cccc(C(=O)O)c2)ccc1OCc1ccc(Cl)cc1	?	-	45µM	-	-	-
CC(=O)NC(c1ccc(C)cc1)c1cc(Cl)c2cccnc2c1O (centres undefined)	-	-	-	-	-	-
CC(=O)Nc1ccccc1-c1nc2ccccc2n(C(C)C(=O)Nc2cccc(C)c2C)c1=O (centres undefined)	-	-	-	.	-	.
NC(=O)CC[C@H](NC(=O)c1ccc(F)cc1)C(=O)OCC(=O)Nc1c(F)c(F)c(F)c(F)c1F	-	-	-	-	?	-
CC(=O)c1ccc(S(=O)(=O)Nc2c(C)nn(C)c2C)cc1	-	-	-	-	44.7µM	-
COc1ccc(N2C(=NC(=O)CCC3CCCC3)SC3CS(=O)(=O)CC32)cc1 (centres undefined)	-	-	-	-	-	-
CC(C)C(=O)NC(c1ccccc1)c1cc([N+](=O)[O-])c2cccnc2c1O (centres undefined)	?	-	5.62µM	-	?	-
CCn1c(=O)c2cc(C(=O)N3CCN(c4cccc(Cl)c4)CC3)sc2c2ccccc21	-	-	-	.	?	.
COC/C=C/C1=CC2=CC(=O)C(C)(OC(=O)C3CCCC3)C(=O)C2=CO1 (centres undefined)	63µM	?	56µM	-65	?	24µM
Cc1ccsc1CN(C)C(=O)c1ccc(Oc2ccccc2)cc1	-	-	-	-	-	-
COc1ccc2nc(N=NC3=C(O)CC(C)(C)CC3=O)sc2c1	?	?	40µM	-	?	-
CCCCOC(=O)n1c(=S)oc2cc(Cl)ccc21	-	-	-	-55.3	-[0.501 µM]	?
O=C(Nc1ccccc1Cl)C1CCCN(S(=O)(=O)c2ccc(-n3cnnn3)cc2)C1 (centres undefined)	-	-	-	-	-	-
O=C(CSc1cn(CCNC(=O)c2c(F)cccc2F)c2ccccc12)Nc1ccc2c(c1)OCCO2	-	-	-	.	-	.
CO[C@H]1/C=C/O[C@@]2(C)Oc3c(C)c(O)c4c(O)c(c(/C=N/N5CCN(C)CC5)c(O)c4c3C2=O)NC(=O)/C(C)=C\C=C\[C@H](C)[C@H](O)[C@@H](C)[C@@H](O)[C@@H](C)[C@H](OC(C)=O)[C@@H]1C	.	.	.	.	20µM	.
O=c1[nH]nc(CNc2ccc(C(F)(F)F)cc2)c2ccccc12	-	-	-	-	-	-
Cc1ccc(N(C)S(=O)(=O)c2ccc(-c3coc(C)n3)cc2)cc1	-	-	?	.	-	.
SMILES	JMJD2A Tudor inh	HP1b binding inh	BAZ2B inh	PI5P4Ka inh	G9a block	PLK1 PBD inh
CCC(=O)c1cc(Br)ccc1OCC(=O)N1CCN(S(=O)(=O)c2ccccc2)CC1	-	-	.	-	.	-
COc1cc(SC)ccc1C(=O)NC1CCCCC1	-	-	-	.	1.1µM	-
O=c1c(-n2cncn2)c[nH]n1-c1cccc(Cl)n1	50µM	?	50µM	-	?	-
O=C(Nc1cccc(N2C(=O)C3CCCCC3C2=O)c1)c1ccccc1 (centres undefined)	-	-	-	-	-	-
COc1ccc(/C=C2\OC(=S)N(C)C2=O)cc1	-	-	-	.	?	-
CCN(CC)CCOC(=O)C1(c2ccc([N+](=O)[O-])cc2)CCCC1	-	-	-	-	13µM!	-
CSC1=NC=C(C#N)C2=NC(c3c(Cl)cccc3Cl)NN12 (centres undefined)	.	.	.	-	.	-
O=C(CCC(=O)c1ccccc1)Nc1ccccc1OC(F)F	-	-	-	-	-	-
O=C(C#Cc1ccccc1)c1ccccc1	.	.	.	-	.	2.99µM
Cc1ccc2c(c1)C1CN(C)CCC1N2Sc1ccccc1[N+](=O)[O-] (centres undefined)	32µM	?	16µM	-	?	-
Cc1ccc([N+](=O)[O-])cc1-c1[nH]c(-c2ccc(O)c(O)c2)nc1-c1ccccc1	40µM	-	28µM	.	?	-
COc1ccccc1Nc1nc(-c2sc(NC(=O)c3ccccc3)nc2C)cs1	?	-	-	-	?	?
CC(=O)Nc1ccc(S(=O)(=O)NCCNS(=O)(=O)c2ccc(NC(C)=O)cc2)cc1	-	-	-	-	?	-
Cc1cc(C)n(-c2nc3ccccc3c(=O)n2OCCOc2ccccc2)n1	-[11.4 µM]	-	-	-	-	3.4µM
COC(=O)CS(=O)(=O)c1nc2ccccc2nc1N1CCCCC1	-	-	-	.	-	.
Cc1ccccc1C(=O)Nc1sc2c(c1C(=O)N1CCC(C)CC1)CCC(C)C2 (centres undefined)	-	-	-	.	?	.
COc1ccc2[nH]c3c(c2c1)CCNC3C1CC=C(C)CC1 (centres undefined)	-	-	-	-	-	-
CN(C)S(=O)(=O)c1cccc(NC(=O)c2ccc(N3CCOCC3)c([N+](=O)[O-])c2)c1	-	-	?	-	50µM	-
Cc1nc2n(c(=O)c1CCN1CCC(c3noc4cc(F)ccc34)CC1)CCCC2O (centres undefined)	.	.	.	.	29.9µM	.
O=C(c1ccco1)N1N=C(c2cccs2)CC1c1ccc(F)cc1 (centres undefined)	-	-	-	-	-	-
Cc1nnc(SCC2=C(C(=O)O)N3C(=O)C(NC(=O)Cn4nc(C(F)F)cc4C)C3SC2)s1 (centres undefined)	25µM	-	50µM	-	14µM	?
Cn1c(C(=O)NCCCN2CCN(c3ccccc3F)CC2)cc2c(=O)n(C)c3ccccc3c21	?	-	-	-	50µM	-
CN(c1ccccc1)S(=O)(=O)c1ccc(Cl)c(C(=O)Nc2nn[nH]n2)c1	-	-	?	-	28.2µM	-
Cc1ccc(S(=O)(=O)/N=C2/C=C(Sc3ncn[nH]3)C(=O)c3ccccc32)c(C)c1	.	.	44.7µM	.	0.891µM	.
COC(=O)c1ccc2c(=O)n(CCN3CCOCC3)c(SCC(=O)Nc3ccccc3OC)nc2c1	.	.	.	-	.	-
CC(=NNC(=S)N1CCCCC1)c1ccccn1	.	.	.	-	.	?
COc1ncc2nc(-c3cccs3)c(=O)n(-c3ccccc3)c2n1	.	.	.	.	-[12.7 µM]	.
Cc1ccc(N(C(=O)COc2ccccc2C)S(=O)(=O)c2ccc(Cl)cc2)cc1	-	-	-	.	-	.
